# Screening results (PubChem)
# The list is not random: actives were taken first. Their share in the collection is about 10%.
# HEK293 tox: kills HEK 293 cells; HEK 293 viability, ATP luminescence (CellTiter-Glo), 48-72 h; Potency, µM (series often up to 115 µM), without a hit: at the highest dose activity change, negative = cytotoxicity, hits mostly inhibitors; 94,000 tested, 6.6% active; AID 1345083; note: % is set by controls: 0 for no effect and ±100 for the full control effect; nearly all actives have a fitted effect of over 60% in size
#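 qHTS cytotoxicity; HEK 293, 250 cells/well; compound pinned; 48 or 72 hr, 37 degree Celsius, 5% CO2, 95% humidity; CellTiter-Glo, 10 min RT; luminescence (ATP).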
# GPT2 inhibitor: blocks human glutamate pyruvate transaminase 2; Q8TD30; Recombinant GPT2, coupled pyruvate oxidase/HRP Amplex Red fluorescence; Potency, µM (top dose mostly 57.7 µM), for inactives: top-dose activity change, negative = inhibition, most hits filed as inhibitors; 100,000 tested, 0.25% active; AID 1671188; note: % is set by controls: 0 for no effect and ±100 for the full control effect; nearly all actives have a fitted effect of over 60% in size
#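 GPT2 10ng/uL, a-KG 250uM, L-Ala 2mM, HEPES pH7.5 + 0.0001% Tween; 30 min RT. Then Amplex mix (PO/HRP/ThPP), 30 min RT dark, fluorescence. AOA 50uM used as positive control.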
# hNpr1 antagonist: blocks ANP-stimulated signaling of human Npr1 receptor | 76,000 tested, 1.6% active | Potency, µM (highest dose often 46.3 µM), for inactives: at the top dose activity change, negative = inhibition, most hits filed as inhibitors | HEK293 hNpr1 GloSensor cGMP, ANP-stimulated luminescence | AID 1347048 | P16066; calls by dose curve; note: % is set by controls: 0 for no effect and ±100 for the full control effect; nearly all actives have a fitted effect of over 60% in size
# Target sequence (P16066 whole entry, looked up): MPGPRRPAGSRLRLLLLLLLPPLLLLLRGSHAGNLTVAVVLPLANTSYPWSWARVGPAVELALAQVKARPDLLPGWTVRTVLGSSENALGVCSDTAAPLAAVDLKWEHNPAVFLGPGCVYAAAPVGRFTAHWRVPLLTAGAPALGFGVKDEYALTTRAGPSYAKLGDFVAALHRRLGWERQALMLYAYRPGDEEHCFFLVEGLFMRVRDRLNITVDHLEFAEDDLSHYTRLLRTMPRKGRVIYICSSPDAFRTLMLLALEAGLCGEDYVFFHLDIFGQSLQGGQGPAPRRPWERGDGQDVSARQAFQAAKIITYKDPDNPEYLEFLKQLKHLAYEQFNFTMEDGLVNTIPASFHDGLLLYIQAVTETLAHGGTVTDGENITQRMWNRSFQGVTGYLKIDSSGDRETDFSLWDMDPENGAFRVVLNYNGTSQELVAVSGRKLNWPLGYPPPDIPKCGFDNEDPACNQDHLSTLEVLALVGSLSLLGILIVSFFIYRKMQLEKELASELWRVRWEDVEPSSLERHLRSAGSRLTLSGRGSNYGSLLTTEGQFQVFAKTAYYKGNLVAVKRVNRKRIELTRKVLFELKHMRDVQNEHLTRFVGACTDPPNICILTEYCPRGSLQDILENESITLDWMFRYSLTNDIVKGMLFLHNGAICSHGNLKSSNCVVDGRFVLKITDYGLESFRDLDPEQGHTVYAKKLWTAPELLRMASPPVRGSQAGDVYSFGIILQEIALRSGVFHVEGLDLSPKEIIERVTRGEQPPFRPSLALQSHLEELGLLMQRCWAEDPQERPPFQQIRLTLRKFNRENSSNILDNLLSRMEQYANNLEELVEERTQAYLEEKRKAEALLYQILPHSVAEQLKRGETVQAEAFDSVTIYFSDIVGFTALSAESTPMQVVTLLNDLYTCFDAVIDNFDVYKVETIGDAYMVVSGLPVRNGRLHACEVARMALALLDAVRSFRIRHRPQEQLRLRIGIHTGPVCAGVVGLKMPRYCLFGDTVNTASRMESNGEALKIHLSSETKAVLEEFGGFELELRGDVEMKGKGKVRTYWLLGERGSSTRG
#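 Compound pre-incubated 30 min at room temperature on GloSensor-loaded HEK293 cells stably carrying hNpr1 and the pGS-40F cGMP biosensor. Stimulation uses hNppA at 0.1 nM final; luminescence is taken at baseline and 20 min post-agonist.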
# FLuc inh: blocks purified firefly luciferase enzyme activity; P08659; purified P. pyralis luciferase, luminescence, biochemical; Potency, µM (doses to about 115 µM), hits mostly inhibitors; 76,000 tested, 2.5% active; note: % is set by controls: 0 for no effect and ±100 for the full control effect; nearly all actives have a fitted effect of over 65% in size
#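 Inhibitors were tested against purified firefly luciferase in a biochemical, low-substrate format (both substrates at 10uM) and luminescence measured with a CCD imager.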
# NIH3T3 tox: kills NIH 3T3 cells; 94,000 tested, 4.3% active; AID 1345082; NIH 3T3 viability, CellTiter-Glo ATP luminescence, 48-72 h; Potency, µM (titrated, usually from 96.7 µM), inactives show at the highest dose activity change, negative = cytotoxicity, most hits filed as inhibitors; note: % is set by controls: 0 for no effect and ±100 for the full control effect; nearly all actives have a fitted effect of over 55% in size
#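 Cells were seeded at 400 per well, treated with pin-transferred compound, and kept 48 or 72 hr at 37 °C before CellTiter-Glo addition and luminescence imaging of cellular ATP.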
# Npr1 antag conf: hNpr1 antagonism, confirmation assay | Potency, µM (series often up to 57.6 µM), without a hit: at the top dose activity change, negative = inhibition, most hits filed as inhibitors | 1,400 tested, 76% active | HEK293 hNpr1 cGMP GloSensor luminescence, ANP-stimulated | shares compounds with hNpr1 antagonist; calls by dose curve; note: nearly all actives have a fitted effect of over 70% in size
# Npr2 selectivity: hNpr2 antagonism, selectivity versus Npr1; shares compounds with hNpr1 antagonist; HEK293 hNpr2 GloSensor cGMP luminescence, CNP-stimulated; Potency, µM (titrated, usually from 57.6 µM), inactives show at the highest dose activity change, negative = inhibition, usual class: inhibitors; 1,400 tested, 67% active; calls by dose curve; note: nearly all actives have a fitted effect of over 70% in size
# FLuc counter: inhibits firefly luciferase, false Npr1 antagonist flag; shares compounds with hNpr1 antagonist; Potency, µM (highest dose often 57.6 µM), inactives show top-dose activity change, negative = inhibition, most hits filed as inhibitors; 1,400 tested, 0.7% active; purified FLuc enzyme, luminescence, Km substrate; note: 0% is about no effect
# GloSensor ctrl: counter-screen for Npr1 antagonists: GloSensor control cell line; shares compounds with hNpr1 antagonist; HEK293 GloSensor cGMP, SNP-stimulated, luminescence; Potency, µM (doses to about 57.6 µM), inactives show top-dose activity change, negative = inhibition, usual class: inhibitors; 1,400 tested, 69% active; calls by dose curve; note: % is set by controls: 0 for no effect and ±100 for the full control effect; nearly all actives have a fitted effect of over 70% in size
# The depositor's hits bear a star; i = inactive; ? = inconclusive; nt = no result given; [ ] = another dose, or the depositor's remark. Unless noted, calls come from the whole dose curve; as a rule, active = well fitted curve in the direction sought with a large enough effect; inconclusive = small, poorly fitted or top-dose-only effect, or another doubt; inactive = no such curve, though single readings can be large; an effect the other way counts as inactive or inconclusive. Potency is the fitted concentration of half-maximal effect.
SMILES,HEK293 tox,GPT2 inhibitor,hNpr1 antagonist,FLuc inh,NIH3T3 tox,Npr1 antag conf,Npr2 selectivity,FLuc counter,GloSensor ctrl
O=C(Nc1ccccc1)c1cnc2c(c1)N(C(=O)Cc1ccc(O)cc1)CCC2,?,2%[88.5 µM],28µM*,i,-17%[138 µM],35µM*,35µM*,-3%[86.2 µM],35µM*
N#Cc1ccc(C(=O)NC2CCc3n[nH]c(=O)n3CC2)cc1 (centres undefined),-3%,i,2%,i,-5%,nt,nt,nt,nt
CCS(=O)(=O)Nc1ccc(C2(C(=O)NCc3ccc4c(c3)OCO4)CCCCC2)cc1,?,i,4%,i,?,nt,nt,nt,nt
O=C(NCc1ccc(F)c(Cl)c1)c1cc2n(n1)CC(c1ccc(Cl)cc1)OC2 (centres undefined),35µM*,-16%,?,i,?,?,-28%,3%,?
CC1CCC2(CC1)NC(=O)N(CC(=O)Nc1ccc(F)c(Cl)c1)C2=O (centres undefined),-27%,i,4%,i,-8%,nt,nt,nt,nt
COc1ccc(C(=O)Nc2ccc3c(c2)CN(Cc2ccc(OC)cc2OC)C(=O)CO3)cc1,?,0%,-2%,?,?,nt,nt,nt,nt
O=C(NC1CCCCCCC1)c1nnn2c1COC(c1ccc(F)cc1)C2 (centres undefined),?,i,?,i,?,?,?,-1%,?
CC1(c2ccccc2)N(Cc2ccccc2C#N)C(=O)OC12CCN(Cc1ccccc1F)CC2 (centres undefined),?,-11%,-16%,i,?,nt,nt,nt,nt
CC1(COc2ccccc2)COc2ccc(C(=O)N3CCOCC3c3ccncc3)cc2N1 (centres undefined),?,-11%,-25%,i,?,?,?,4%,?
COC(=O)C1=C(C)N=C2SC=C(CC(=O)N3CCC(C)CC3)N2C1c1cccc(OC)c1 (centres undefined),40µM*,i,?,i,?,?,19µM*,-1%,-6%
Cc1ccc2nc(C3CCCN(Cc4cccc(-c5cccs5)c4)C3)[nH]c(=O)c2c1 (centres undefined),?,-3%,?,i,?,nt,nt,nt,nt
COc1cccc(-c2noc(CC3CCN(C(=O)c4ccc(F)c(F)c4)CC3)n2)c1,?,i,6.3µM*,i,?,4.8µM*,9.7µM*,0%,6.1µM*
O=C1CC(c2ccccc2)N(C(=O)CNS(=O)(=O)c2ccc3c(c2)CCC3)CCCCCN1 (centres undefined),?,3%,1%,i,-27%,nt,nt,nt,nt
Cc1ccc(OCC(=O)N2CCC(Cc3nc(-c4ccc(F)cc4)no3)CC2)cc1,?,i,7.9µM*,i,?,11µM*,12µM*,-4%,9.7µM*
CN(C)c1ccc(C(=O)NCC2CCN(c3cc(-c4ccc(Cl)cc4)[nH]n3)CC2)cc1,?,-11%,?,i,?,?,?,-30%,?
Cc1cc(C(=O)Nc2cccc(-c3nnc4n3CCCC4)c2)n[nH]1,-11%,i,?,i,-13%,?,?,-16%,?
O[C@@H]1CC(CNCc2cccc(Cl)c2)(COc2ccccc2)C[C@@H]1O (some centres undefined),100µM*,-10%[88.5 µM],-28%[70.6 µM],i,?,?,31µM*,-7%[86.2 µM],-27%[86.2 µM]
O=C1c2c(nc(COc3ccc(F)cc3)n2Cc2ccccc2)NCCN1CCOc1ccccc1,?,0%,?,i,?,nt,nt,nt,nt
COc1cccc(-c2noc(CC3CCN(C(=O)c4ccc(C)cc4C)CC3)n2)c1,35µM*,i,11µM*,i,?,11µM*,11µM*,0%,9.7µM*
COc1ccc(CN2C=C(C(=O)OCc3nc(-c4cccc(OC)c4)no3)C(C)=NS2(=O)=O)cc1,-20%,i,?,i,?,?,-23%,-14%,?
CC(=O)Nc1ccc(CN2CCCC(c3nc4ccc(F)cc4c(=O)[nH]3)C2)cc1 (centres undefined),?,i,3%,i,?,nt,nt,nt,nt
COCc1ccc(C(=O)N2CCC(c3[nH]ncc3-c3ccccc3)CC2)o1,-3%,-5%,-2%,i,-22%,nt,nt,nt,nt
O=C1COc2ccc(-c3ccc(Cl)cc3)nc2CN1Cc1ccccc1,63µM*,-2%[88.5 µM],?,i,?,31µM*,22µM*,3%[86.2 µM],?
Cc1cccc(CC(=O)N2CC(C(=O)NC3CCCCC3)C3(CCOCC3)C2)c1 (centres undefined),-2%,i,-11%,i,i,nt,nt,nt,nt
CC1(COCC2CC2)COc2ccc(C(=O)Nc3cccnc3)cc2N1 (centres undefined),?,?,?,?,-24%[138 µM],-30%[86.2 µM],-26%[86.2 µM],-18%[86.2 µM],-21%[86.2 µM]
SMILES,HEK293 tox,GPT2 inhibitor,hNpr1 antagonist,FLuc inh,NIH3T3 tox,Npr1 antag conf,Npr2 selectivity,FLuc counter,GloSensor ctrl
Cc1nn2c(c1-c1ccccc1C(C)C)N(Cc1cccc(C(=O)O)c1)CCC2,56µM*,0%[88.5 µM],?,i,45µM*,?,-22%[86.2 µM],-2%[86.2 µM],-23%[86.2 µM]
Cc1ccc(NC(=O)C2CCc3nnc(-c4cccc(C(F)(F)F)c4)n32)cc1 (centres undefined),?,i,nt,nt,?,nt,nt,nt,nt
CC(C)(CNC(=O)c1cccc(-c2noc(C(F)(F)F)n2)c1)c1coc(-c2ccccc2)n1,nt,i,nt,nt,nt,nt,nt,nt,nt
O=C(NCc1ccc(F)c(F)c1)c1ccc2nnc(-c3cc(C(F)(F)F)cc(C(F)(F)F)c3)n2c1,?,0%,nt,nt,?,nt,nt,nt,nt
O=C1COc2ccc(-c3ccccc3F)nc2CN1Cc1ccccc1,?,4%[88.5 µM],-20%[70.6 µM],i,?,nt,nt,nt,nt
Cc1ccc(C(=O)N2CCc3[nH]nc(C(=O)NCCCc4ccccc4)c3C2)cc1C,?,4%,nt,nt,?,nt,nt,nt,nt
CC(=O)Nc1ccc(S(=O)(=O)N[C@H]2CO[C@H]3[C@@H]2OC[C@@H]3Nc2nccc(-c3ccco3)n2)cc1,25µM*,-7%,13µM*,i,?,24µM*,24µM*,0%,27µM*
